Measured values from PMC3218832.

Columns and labels:
Test in all cases: protein binding microarray; high values mean tight binding
Conditions in all cases: dsDNA, one strand shown
RELARELA (p65 homodimer) = RELARELA (p65 homodimer) (Homo sapiens, UniProt Q04206 1-307)
p50p50 homodimer = p50p50 homodimer (Homo sapiens, UniProt P19838 7-356)
p52p52 homodimer = target: T1, p52p52 homodimer (Homo sapiens, UniProt Q00653 4-332)
T1 sequence: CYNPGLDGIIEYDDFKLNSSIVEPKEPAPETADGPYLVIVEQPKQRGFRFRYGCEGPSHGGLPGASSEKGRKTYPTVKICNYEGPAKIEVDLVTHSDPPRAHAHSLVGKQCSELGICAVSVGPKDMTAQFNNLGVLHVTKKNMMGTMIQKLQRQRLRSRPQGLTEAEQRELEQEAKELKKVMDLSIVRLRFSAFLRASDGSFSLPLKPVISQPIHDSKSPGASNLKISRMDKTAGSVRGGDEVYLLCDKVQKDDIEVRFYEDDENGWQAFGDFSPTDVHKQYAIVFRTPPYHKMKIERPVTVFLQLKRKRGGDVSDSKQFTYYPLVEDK

[1] = target: RELA (p65) subunit of heterodimer;p50 subunit (Homo sapiens;Homo sapiens, UniProt Q04206;P19838 1-307;7-356)
Sequence of RELA (p65) subunit of heterodimer;p50 subunit (Q04206 1-307, chain 1 of 2): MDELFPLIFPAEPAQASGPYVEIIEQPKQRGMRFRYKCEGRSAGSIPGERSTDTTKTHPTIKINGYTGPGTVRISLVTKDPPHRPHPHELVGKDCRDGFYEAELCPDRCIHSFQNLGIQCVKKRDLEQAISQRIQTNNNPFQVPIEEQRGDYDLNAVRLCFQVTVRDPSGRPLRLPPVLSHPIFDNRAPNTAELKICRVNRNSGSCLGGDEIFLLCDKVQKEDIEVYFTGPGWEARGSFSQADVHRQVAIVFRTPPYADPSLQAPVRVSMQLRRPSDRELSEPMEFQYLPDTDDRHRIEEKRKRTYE
Sequence of RELA (p65) subunit of heterodimer;p50 subunit (P19838 7-356, chain 2 of 2): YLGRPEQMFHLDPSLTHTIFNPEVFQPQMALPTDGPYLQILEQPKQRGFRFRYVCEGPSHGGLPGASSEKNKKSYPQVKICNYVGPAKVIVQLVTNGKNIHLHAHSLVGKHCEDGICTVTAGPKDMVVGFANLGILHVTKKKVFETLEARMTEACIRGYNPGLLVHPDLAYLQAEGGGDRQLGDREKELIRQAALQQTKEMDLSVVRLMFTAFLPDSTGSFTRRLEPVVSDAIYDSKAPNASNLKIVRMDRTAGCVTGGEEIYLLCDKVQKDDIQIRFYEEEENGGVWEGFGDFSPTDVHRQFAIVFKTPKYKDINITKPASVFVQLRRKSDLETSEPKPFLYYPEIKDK

[2] = target: RELA (p65) subunit of heterodimer;p52 subunit (Homo sapiens;Homo sapiens, UniProt Q04206;Q00653 1-307;4-332)
RELB subunit;p50 subunit = RELB subunit;p50 subunit (Homo sapiens;Homo sapiens, UniProt Q01201;P19838 120-401;7-356)
RELB subunit;p52 subunit = target: T2, RELB subunit;p52 subunit (Homo sapiens;Homo sapiens, UniProt Q01201;Q00653 120-401;4-332)
T2 sequence 1: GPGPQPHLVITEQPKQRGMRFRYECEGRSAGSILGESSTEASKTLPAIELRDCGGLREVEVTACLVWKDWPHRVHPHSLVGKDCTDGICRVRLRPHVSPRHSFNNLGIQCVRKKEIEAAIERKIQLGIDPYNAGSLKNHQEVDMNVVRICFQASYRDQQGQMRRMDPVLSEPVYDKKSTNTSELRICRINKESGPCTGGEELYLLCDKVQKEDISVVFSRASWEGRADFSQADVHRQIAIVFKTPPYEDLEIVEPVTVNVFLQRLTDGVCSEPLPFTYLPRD
T2 sequence 2: T1 sequence

[3] = target: C-Rel subunit;p50 subunit (Homo sapiens;Homo sapiens, UniProt Q04864;P19838 1-285;7-356)
[4] = target: T3, C-Rel subunit;p52 subunit (Homo sapiens;Homo sapiens, UniProt Q04864;Q00653 1-285;4-332)
T3 sequence 1: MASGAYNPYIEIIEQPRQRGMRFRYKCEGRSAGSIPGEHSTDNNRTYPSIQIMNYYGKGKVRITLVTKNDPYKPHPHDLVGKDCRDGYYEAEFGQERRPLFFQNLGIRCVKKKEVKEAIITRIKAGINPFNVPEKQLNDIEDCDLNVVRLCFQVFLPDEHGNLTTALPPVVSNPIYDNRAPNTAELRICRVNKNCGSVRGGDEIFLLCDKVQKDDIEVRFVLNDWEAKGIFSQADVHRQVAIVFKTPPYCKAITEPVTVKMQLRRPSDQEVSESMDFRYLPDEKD
T3 sequence 2: T1 sequence

Sequence of RELARELA (p65 homodimer) (Q04206 1-307): as the sequence (Q04206 1-307, chain 1 of 2) above
Sequence of p50p50 homodimer (P19838 7-356): as the sequence (P19838 7-356, chain 2 of 2) above

Row | Sequence | binding signal (RELARELA (p65 homodimer)) [z-score] | binding signal (p50p50 homodimer) [z-score] | binding signal (p52p52 homodimer) [z-score] | binding signal [1] [z-score] | binding signal [2] [z-score] | binding signal (RELB subunit;p50 subunit) [z-score] | binding signal (RELB subunit;p52 subunit) [z-score] | binding signal [3] [z-score] | binding signal [4] [z-score]
1 | CGGGTATCCCC | 1.9 | 0.854 | 2.48 | 1.84 | 2.01 | 0.893 | 1.59 | 1.64 | 2.53
2 | AAATGACCCCT | -0.474 | 0.593 | 0.182 | 0.135 | 0.303 | 0.241 | 0.325 | -0.224 | 0.165
3 | GAAAACGTCCT | -0.176 | -1.26 | -0.536 | -0.838 | -0.654 | -0.872 | -0.687 | -0.823 | -0.648
4 | GAGTAAGCCCC | -0.458 | 0.604 | 0.178 | 0.392 | 0.155 | 0.171 | 0.116 | 0.263 | 0.236
5 | CAAGTTGTCCC | 0.644 | 0.614 | 0.469 | 0.421 | 0.267 | 0.826 | 0.446 | 0.778 | 0.251
6 | GGAAATCCCCT | 3.63 | 1.5 | 3.23 | 3.21 | 3.34 | 2.45 | 3.27 | 3.04 | 3.88
7 | GAAGTAATCCT | -0.663 | -1.65 | -0.468 | -1 | -0.977 | -1.16 | -0.928 | -1.23 | -0.892
8 | CGAGTAACCCC | -0.498 | -0.0762 | -0.149 | -0.232 | -0.211 | -0.188 | 0.213 | -0.0464 | -0.115
9 | GAGGAGCTCCT | -0.566 | -1.81 | -0.78 | -1.13 | -0.927 | -1.05 | -1.06 | -1.73 | -0.927
10 | AAATTACTCCC | 0.447 | 0.204 | -0.0753 | 0.132 | -0.25 | 0.146 | -0.105 | 0.213 | -0.11
11 | GGAGGTATCCC | -0.331 | -1.01 | -0.304 | -0.519 | -0.401 | -0.488 | -0.395 | -0.57 | -0.276
12 | GGATAGACCCC | -0.296 | -0.324 | -0.227 | -0.111 | -0.128 | -0.398 | 0.071 | -0.41 | -0.251
13 | GAATAGGTCCT | -0.471 | -1.25 | -0.387 | -1.08 | -0.8 | -0.766 | -0.501 | -1.35 | -0.527
14 | GAAAAGTCCCT | 1.43 | 1.36 | 2.5 | 2.07 | 1.79 | 2.67 | 2.22 | 1.59 | 2.16
15 | AAATAACCCCC | 0.321 | 1.39 | 1.6 | 1.69 | 1.48 | 1.69 | 1.68 | 1.32 | 1.39
16 | AAGAGGCTCCC | -0.428 | -1.01 | -0.505 | -0.958 | -0.845 | -0.665 | -0.714 | -1.12 | -0.72
17 | CAGATACTCCC | -0.1 | -0.181 | -0.309 | -0.154 | -0.498 | -0.145 | -0.637 | -0.312 | -0.374
18 | CGATTAATCCC | 0.0967 | -0.315 | -0.0861 | -0.0553 | -0.137 | 0.0473 | -0.161 | -0.0218 | -0.299
19 | AGGTAGCTCCT | -0.716 | -0.916 | -0.638 | -0.909 | -0.901 | -0.802 | -0.975 | -1.36 | -0.889
20 | GAATACATCCT | -0.313 | -0.946 | -0.677 | -0.816 | -0.805 | -0.977 | -0.824 | -1.36 | -0.87
21 | CGATGGGCCCT | -0.936 | -1.43 | -0.601 | -0.968 | -0.798 | -0.95 | -0.85 | -1.73 | -0.583
22 | GAGGGCACCCT | -0.976 | -1.27 | -0.651 | -0.906 | -0.74 | -0.75 | -0.795 | -1.04 | -0.757
23 | AAAAAGCTCCT | -0.678 | -1.47 | -0.675 | -1.01 | -1.04 | -1.17 | -1.06 | -1.49 | -1.07
24 | CAAATAATCCT | -0.308 | -0.88 | -0.501 | -0.911 | -0.746 | -0.974 | -0.846 | -1.09 | -0.674
25 | AAGGGTGCCCT | -1.07 | -1.79 | -0.569 | -1.02 | -0.718 | -0.876 | -0.74 | -1.1 | -0.646
26 | AAAAGAATCCC | 0.306 | 0.444 | 0.44 | 0.389 | 0.575 | 0.356 | 0.317 | 0.495 | 0.359
27 | AGATAGATCCT | -0.82 | -1.87 | -0.716 | -1.06 | -1.23 | -1.03 | -0.915 | -1.64 | -0.98
28 | GGGTTTGCCCT | 1.25 | -0.184 | 0.265 | 0.277 | 0.423 | -0.518 | -0.154 | 0.409 | 0.225
29 | GAGAGTTCCCC | 1.61 | 1.06 | 1.71 | 1.77 | 1.55 | 1.7 | 1.62 | 1.21 | 1.67
30 | AAATGTGCCCC | 0.655 | -0.0191 | 0.195 | 0.499 | 0.0761 | 0.0211 | 0.23 | 0.81 | 0.211
